± gives the standard deviation.
Experiments:
[1] = system: MILI (PIWIL2) piRISC loaded with L1MC piRNA (26 nt); assay: pre-steady-state target cleavage rate (min^-1); guide: L1MC piRNA 5'p-UAACUAAAUACUAUGCAAGCUGUAGG; higher = faster piRNA-guided slicing of the target
How it was run: (§1)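 Cleave-'n-Seq used a transcribed, DNA-blocked target RNA library at 0.1 nM and active affinity-purified piRISC with one synthetic guide at 1 nM, with or without 500 nM GTSF1 partner protein, in HEPES–potassium acetate buffer at 33 °C for 0–8 or 0–960 min. Uncleaved targets were sequenced and normalised to depth and to weakly complementary targets, and three trials were pooled with k3 capped at 0.0001 min^-1. The pre-steady-state cleavage rate was estimated by a burst-and-steady-state fit.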

[2] = system: EfPiwi piRISC loaded with L1MC piRNA (26 nt); assay: pre-steady-state target cleavage rate (min^-1); auxiliary factor: 500 nM Ephydatia muelleri Gtsf1; guide: L1MC piRNA 5'p-UAACUAAAUACUAUGCAAGCUGUAGG; MIWI and MILI are mouse PIWI proteins and EfPiwi is from a freshwater sponge; tags in brackets are library labels; higher = faster piRNA-guided slicing of the target
How it was run: as §1

[3] = auxiliary factor: 500 nM mouse GTSF1
[4] = auxiliary factor: none (no GTSF1)

Sequence | pre-steady-state target cleavage rate [1, 3] | pre-steady-state target cleavage rate [1, 4] | pre-steady-state target cleavage rate [2]
UCCUCCUACAGCUAGCAUAGUAUUUAGUAA | 0.199 ± 0.023 | 0.00331 ± 0.0021 | 0.005 ± 0.0022
UCCUCCUACAUCUUGCAUAGUAUUUAGUUA | 0.277 ± 0.02 | 0.00791 ± 0.0022 | 
UCCUGGAUGUGCUUGCAUAGUAUUUAGUGUA | 0.101 ± 0.015 | 0.00366 ± 0.0034 | 
UCCUGGAUGUCGUUGCAAAGUAUUUAGUUA | 0.0181 ± 0.0047 | 0.00739 ± 0.0022 | 
UCCUGGAUGUCGUUGCAUAGUAUUUAGUUG [g2:g18:cont:t1G] | 0.1 ± 0.016 | 0.00688 ± 0.003 | 
UCCUGGUACAGGUUGCAUAGUAUUUUGUUA | 0.189 ± 0.042 | 0.0111 ± 0.0045 | 
UCCUGGAUGUCCUUGCAUAGUAUAAAGUUA | 0.0673 ± 0.015 | 0.00312 ± 0.0028 | 
UCCUGGAUGUCGUUGCAUAGUUUUUAGUUA | 0.00524 ± 0.0046 | 0.00595 ± 0.0026 | 
UCCUGGAUCACCUUGCAUAGUAUUUAGUUA | 0.234 ± 0.023 | 0.00706 ± 0.0023 | 
UCCUGGAUCAGCUUGCAUAGUAUUAUGUUA | 0.122 ± 0.021 | 0.00357 ± 0.0028 | 0.005 ± 0.0024
UCCUGGAUGUCGAAGCAUAGUAUUUUAGUUA | 0.0433 ± 0.01 | 0.00324 ± 0.0028 | 
UCCUGGAUGAGCUUGACAUAGUAUUUAGUUA | 0.0929 ± 0.01 | 0.00352 ± 0.0026 | 0.00729 ± 0.0021
UCCUGGAUGUGCUUGCAUAGUAUUUAUGUUA | 0.109 ± 0.021 | 0.0053 ± 0.0027 | 
UCCUGGAUGUCGUGGCAUAGUAUUUAGUUA | 0.0441 ± 0.011 | 0.00558 ± 0.0029 | 
UCCUGGAUCAGCUAGCAUAGUAUAUAGUUA | 0.22 ± 0.02 | 0.00644 ± 0.0023 | 
UCCUGGAUGUCCUUGCAUUGUAAUUAGUUA | 0.014 ± 0.0069 | 0.00354 ± 0.0025 | 
UCCUGGAUCAGCUUGCAUAGAUUUUAGUUA | 0.0267 ± 0.007 | 0.00395 ± 0.0023 | 
UCCUGGAUGUCGUUGCAUGGUAUUUAGUUA | 0.0354 ± 0.01 | 0.00854 ± 0.0034 | 
UCCUGGUAGCAGCUUGCAUAGUAUUUAGUUA | 0.286 ± 0.019 | 0.0162 ± 0.0048 | 
UCCUGGAUGUCCUUGGAUAGUAAUUAGUUA | 0.411 ± 0.1 | 0.00325 ± 0.0027 | 
UCCUGGAUCACCUUGGAUAGUAUUUAGUUA | 0.173 ± 0.02 | 0.00563 ± 0.0021 | 
UCCUGGAUGUCGUUGCAUAGUAUGUUAGUUA | 0.203 ± 0.042 | 0.00861 ± 0.0031 | 
UCCUGGAUGUGCUUGCUUAGUAUUUAGUUA | 0.094 ± 0.013 | 0.0114 ± 0.0031 | 
UCCUGGAACAGGUUGCUUAGUAUUUAGUUA | 0.253 ± 0.015 | 0.0109 ± 0.0031 | 0.00924 ± 0.0022
UCCUGGAUGUCCUUGCAUAGAUAUUUAGUUA | 0.00754 ± 0.004 | 0.00426 ± 0.0023 | 
UCCUCCUACAGCUUGCAUUGAAUUUAGUUA | 0.0267 ± 0.008 | 0.00236 ± 0.0021 | 
UCCUCCAACUGCUUGCAUAGUAUUUAGUUA | 0.256 ± 0.017 | 0.00659 ± 0.0019 | 0.0183 ± 0.0064
UCCUGGAUGUGCUUGCAUACAAUUUAGUUA | 0.00405 ± 0.0039 | 0.0028 ± 0.0024 | 
